A short description of assay [1]: qHTS assay for small molecule agonists of the p53 signaling pathway (AID 651631; calls by dose curve; also: nearly all actives have a fitted effect of over 15% in size; also: potency is read from the fitted curve at half-maximal effect). In outline:
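Fluorescence intensity from cleaved LiveBLAzer B/G substrate (2 h, room temperature) served as the signal. Beforehand, HCT-116 reporter cells bearing p53 response elements were treated 16 h at 37 °C with DMSO-dissolved compounds.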
A general note: qHTS replaces the single test concentration by a dilution series.

Assay [2] can be described thus: qHTS assay for small molecules that induce genotoxicity in human embryonic kidney cells expressing luciferase-tagged ATAD5 (AID 651632). Also: nearly all actives have a fitted effect of over 15% in size. In outline: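 Reporter cells (HEK293T) express luciferase-tagged ATAD5, a protein that accumulates after DNA damage. Treat 16 hr at 37C/5% CO2, add Amplite, wait 30 min at RT, and read luminescence.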
A short description of assay [3]: qHTS assay for small molecule agonists of the p53 signaling pathway - cell viability (AID 651633; calls by dose curve;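 also: p53RE-bla HCT reporter cells with a stable beta-lactamase p53 reporter; series mostly up to about 83 µM; nearly all actives have a fitted effect of over 30% in size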). In outline:
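Viability counter-read: CellTiter-Glo luminescence (30 min, room temperature) in the same p53RE-bla plates. These plates had been exposed to compounds for 16 h at 37 C.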

A short description of assay [4]: qHTS assay for small molecules that induce genotoxicity in human embryonic kidney cells expressing luciferase-tagged ATAD5 - cell viability (AID 651634; calls by dose curve; also: nearly all actives have a fitted effect of over 25% in size). In outline: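 Seeding of 2,000 HEK293T ATAD5-luciferase cells per well preceded pin-tool compound transfer. Plates sat 15.5 hr at 37C under 5% CO2, then fluorescence was read after 30 min with CellTiter-Fluor.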

Assay [5] in a line: qHTS assay for small molecule disruptors of the mitochondrial membrane potential - cell viability (AID 720634; calls by dose curve;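 also: human HepG2 liver cancer cells; series mostly up to about 83 µM; nearly all actives have a fitted effect of over 20% in size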). The gist of the method:
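Measuring cytotoxicity alongside mitochondrial potential, the screen quantified ATP by luminescence in HepG2 cells after 1 hr compound incubation and a 30 min room-temperature CellTiter-Glo step.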

The nature of assay [6]: qHTS assay for small molecule disruptors of the mitochondrial membrane potential (AID 720635). Also: potency is read from the fitted curve at half-maximal effect. The gist of the method: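 Mitochondrial membrane potential tracked with Mito-MPS dye, red aggregates (ex 540/em 590 nm) against green monomers (ex 490/em 535 nm). Compound treatment 1 hr at 37C, dye 30 min in HepG2.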
A short description of assay [7]: qHTS assay to test for compound auto fluorescence at 590 nm (red) in HepG2 cells (AID 720674). In outline:
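Red autofluorescence (Ex/Em 540/590 nm, Rose Bengal sodium equivalents) was measured in HepG2 cells, 2,000 per well in MEM plus 10% FBS, plated overnight at 37 C. Readings were taken 1 hr after adding 23 nL compound or DMSO, at 37 C and 5% CO2.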

Assay [8] can be described thus: qHTS assay to test for compound auto fluorescence at 535 nm (green) in HepG2 cells (AID 720675).
Assay [9] is described as follows: qHTS assay to test for compound auto fluorescence at 460 nm (blue) in HEK293 cells (AID 720678). The gist of the method:
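Blue-channel (Ex/Em 405/460 nm) intensity measured in HEK293 cultures after overnight compound exposure at 37C; signal expressed relative to triamterene. Cells plated 2,000 per well in 10% dialyzed FBS medium and allowed 4-5 hr to attach.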

Assay [10] in a line: qHTS assay to test for compound auto fluorescence at 590 nm (red) in HEK293 cells (AID 720679). In outline: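 Red-channel autofluorescence (Ex/Em 540/590 nm; Rose Bengal sodium reference) was measured after overnight 37C, 5% CO2 exposure of attached HEK293 cells, 2,000 per well in medium with 10% dialyzed FBS.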

Results filed as inconclusive are left out. Calls of active or inactive are those of the source. Unless noted, calls follow the shape of the dose curve; as a rule, active = well fitted curve in the direction sought with a large enough effect in the repeat runs; inconclusive = weak or mixed curves; inactive = no such curve, though single readings can be large; an effect the other way counts as inactive or inconclusive. Starred links: 1 amine or outer side, 2 acyl side, 3 side chain; linkers in the order of their positions; H or OH if unused. Positions of bridges follow the written chain, without caps; N, C: chain ends. Non-standard residues stand in square brackets, D forms with d. Residues, ends and D or L forms follow the SMILES beside them. *: point of attachment. X5 = NC1=N[C@@H]([C@H](N[*:1])C(=O)[*:2])C[C@H](O)N1; ΔAla(Z-3-ureido) = NC(=O)N/C=C(\N)C(=O)O; β3hOrn = NCCC[C@H](N)CC(=O)*; Dap = NC[C@H](N)C(=O)O

In the case of `C=C1/C(=C\C=C2/CCC[C@]3(C)[C@@H]([C@H](C)OCCC(C)(C)O)CC[C@@H]23)C[C@@H](O)C[C@@H]1O`, the Potency in assay [1] is 11.9 µM (active). The Potency result in assay [2], in [3], in assay [4], in assay [5], in assay [6] and in assay [7] was “inactive” throughout. The Potency entry in assay [8], in [9] and in [10] was “inactive” in each case.
In the case of `CCCCCCCCCCCCCCCCCCOP(=O)([O-])OC1CC[N+](C)(C)CC1`, the Potency result in assay [1], in assay [2], in assay [3], in assay [4], in assay [5] and in assay [6] was “inactive” each time. Also, the Potency entry in assay [7], in [8], in [9] and in assay [10] was “inactive” each time.
Take `C[N+](C)(CCCCCC[N+](C)(C)C1c2ccccc2-c2ccccc21)C1c2ccccc2-c2ccccc21`: the Potency entry in [1], in assay [2], in [3], in assay [4], in assay [5] and in assay [6] was “inactive” each time. The Potency result in [7], in [8], in [9] and in assay [10] was “inactive” in each case.
As to `COC(=O)CCC(=O)CN`, the Potency entry in [1], in assay [2], in assay [3], in [4], in [5] and in assay [6] was “inactive” each time. Further, the Potency entry in [7], in assay [8], in assay [9] and in assay [10] was “inactive” in each case.
As to `Cc1c(N)nc(C(CC(N)=O)NCC(N)C(N)=O)nc1C(=O)NC(C(=O)NC(C)C(O)C(C)C(=O)NC(C(=O)NCCc1nc(-c2nc(C(=O)NCCCN[C@@H](C)c3ccccc3)cs2)cs1)C(C)O)C(O[C@@H]1O[C@@H](CO)[C@@H](O)[C@H](O)[C@@H]1O[C@H]1O[C@H](CO)[C@@H](O)[C@H](OC(N)=O)[C@@H]1O)c1cnc[nH]1` (stereo not given in full), in [1], the Potency was 0.15 µM (active). For the same molecule, the Potency entry in assay [2], in assay [3], in assay [4], in [5], in [6] and in assay [7] was “inactive” throughout. Besides, the Potency entry in assay [8], in [9] and in assay [10] was “inactive” each time.
Regarding `CO[C@H]1[C@@H](O)[C@H](N)[C@@H](O[C@H]2O[C@H]([C@H](C)N)CC[C@H]2N)[C@H](O)[C@@H]1N(C)C(=O)CN`, the Potency result in assay [1], in [2], in assay [3], in [4], in assay [5] and in assay [6] was “inactive” in each case. For the same molecule, the Potency result in assay [7], in [8], in [9] and in [10] was “inactive” throughout.
Turning to `C=CCN1CCCC1CNC(=O)c1cc(S(N)(=O)=O)cc(OC)c1OC` (stereo not given), the Potency result in assay [1], in assay [2], in assay [3], in [4], in [5] and in [6] was “inactive” in each case. In addition, the Potency result in assay [7], in assay [8], in assay [9] and in [10] was “inactive” each time.
For the molecule `CN(C(=O)CO)c1c(I)c(C(=O)NCC(O)CO)c(I)c(C(=O)NCC(O)CO)c1I` (stereo not given), the Potency entry in assay [1], in assay [2], in assay [3], in assay [4], in assay [5] and in assay [6] was “inactive” each time. The Potency entry in assay [7], in assay [8], in [9] and in [10] was “inactive” in each case.
Take `COCC1=C(C(=O)OC(C)OC(=O)OC(C)C)N2C(=O)[C@@H](NC(=O)/C(=N\OC)c3csc(N)n3)[C@H]2SC1` (stereo not given in full): the Potency result in assay [1], in assay [2], in assay [3], in assay [4], in assay [5] and in [6] was “inactive” throughout. Also, the Potency entry in assay [7], in assay [8], in assay [9] and in assay [10] was “inactive” each time.
For the molecule `CCOC(=O)COc1ccc2c(C)c(CCN(CC)CC)c(=O)oc2c1`, the Potency result in [1], in assay [2], in assay [3], in assay [4], in [5] and in assay [6] was “inactive” throughout. Moreover, the Potency result in assay [7], in assay [8], in assay [9] and in [10] was “inactive” in each case.
As to `CCCCCCCCCCCCCCCC(=O)OC[C@@H](NC(=O)C(Cl)Cl)[C@H](O)c1ccc([N+](=O)[O-])cc1`, the Potency result in assay [1], in [2], in assay [3], in [4], in assay [5] and in [7] was “inactive” in each case. Also, the Potency result in [8], in [9] and in assay [10] was “inactive” throughout. Also, the Potency in [6] is 33.5 µM (active).
Regarding `CCNC(=O)[C@@H]1CCCN1C(=O)[C@H](CCCN=C(N)N)NC(=O)[C@H](CC(C)C)NC(=O)[C@@H](CC(C)C)NC(=O)[C@H](Cc1ccc(O)cc1)NC(=O)[C@H](CO)NC(=O)[C@H](Cc1c[nH]c2ccccc12)NC(=O)[C@H](Cc1cnc[nH]1)NC(=O)[C@@H]1CCC(=O)N1`, the Potency entry in assay [1], in assay [2], in assay [3], in assay [4], in assay [5] and in assay [6] was “inactive” in each case. The Potency entry in [7], in assay [8], in assay [9] and in [10] was “inactive” each time.
Consider `CN1CC(O)c2cc(N=NC(N)=O)c(O)cc21` (stereo not given), for which the Potency result in [1], in assay [2], in [3], in assay [4], in [5] and in [6] was “inactive” each time. Further, the Potency result in assay [7], in assay [8], in assay [9] and in assay [10] was “inactive” in each case.
For the molecule `NCCC[C@H](N)CC(=O)N[C@H]1CNC(=O)[C@H]([C@H]2C[C@H](O)NC(N)=N2)NC(=O)/C(=C/NC(N)=O)NC(=O)[C@H](CO)NC(=O)[C@H](CO)NC1=O` (β3hOrn-[Dap]SS[ΔAla(Z-3-ureido)][X5]; lactam 1-C), the Potency result in [1], in assay [2], in [3], in assay [4], in [5] and in assay [6] was “inactive” in each case. The Potency result in [7], in assay [8], in assay [9] and in assay [10] was “inactive” each time.
Take `N=C(N)c1ccc(OCCCOc2ccc(C(=N)N)cc2Br)c(Br)c1`: the Potency entry in assay [1], in [2], in [3], in assay [4], in assay [5] and in assay [6] was “inactive” in each case. The Potency result in [7], in [8], in [9] and in assay [10] was “inactive” throughout.
For `CCCC(=O)O[C@]1(C(=O)COC(=O)CC)[C@@H](C)C[C@H]2[C@@H]3CCC4=CC(=O)C=C[C@]4(C)[C@@]3(F)[C@@H](O)C[C@@]21C`, the Potency result in assay [1], in assay [2], in assay [3], in [4], in assay [5] and in assay [7] was “inactive” throughout. The Potency result in assay [8], in [9] and in assay [10] was “inactive” throughout. Besides, the Potency in assay [6] was 26.6 µM (active).
For `NC[C@@H]1O[C@H](O[C@H]2[C@@H](O)[C@H](O[C@@H]3[C@@H](O)[C@H](N)C[C@H](N)[C@H]3O[C@H]3O[C@H](CO)[C@@H](O)[C@H](O)[C@H]3N)O[C@@H]2CO)[C@H](N)[C@@H](O)[C@@H]1O`, the Potency result in [1], in assay [2], in [3], in [4], in assay [5] and in assay [6] was “inactive” each time. In addition, the Potency entry in [7], in assay [8], in [9] and in assay [10] was “inactive” each time.
Consider `CCCCCCCCCCCCCCCCCCCCCC(=O)Nc1ccn([C@@H]2O[C@H](CO)[C@@H](O)[C@@H]2O)c(=O)n1`, for which the Potency in assay [1] is 11.9 µM (active). Moreover, the Potency entry in [2], in [3], in assay [4], in assay [5], in assay [6] and in assay [7] was “inactive” in each case. Moreover, the Potency result in assay [8], in assay [9] and in [10] was “inactive” throughout.

Values taken from PubChem BioAssay (Tox21).
